Results on 39 molecules are retold here after the supplement of paper PMC12350171.

Where a name gives a salt, the structure may show the parent alone. Unmarked numbers belong to inactive results.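 Rule for the calls: active = AUC significantly below DMSO controls by Student t-fit with adjusted P under 0.01; inactive = not significantly reduced.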

The test system of this test is Haemophilus parainfluenzae. Description: growth AUC normalised to DMSO control (fraction of control); higher = less growth inhibition, active = hit call of the paper. Conditions: 20 µM. Put shortly: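 Hemin and NAD were added to the medium for Haemophilus parainfluenzae. All pathogens, after two anaerobic passages, were inoculated at a starting OD578 of 0.01 into pre-reduced mGAM plates with 20 μM compound and 1% DMSO under breathable seals, and OD578 was read hourly for 24 h in three biological replicates. AUC of each growth curve was obtained with the trapezoidal rule up to the exponential-to-stationary transition and normalised to DMSO controls from the same plate.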
For the molecule `C=CCSCC1Nc2cc(Cl)c(S(N)(=O)=O)cc2S(=O)(=O)N1` (centres undefined) [Althiazide], the “growth AUC normalised to DMSO control” value is 1.07. With `O=C(O)CCC(=O)Nc1ccc(S(=O)(=O)Nc2nccs2)cc1` [Succinylsulfathiazole], the “growth AUC normalised to DMSO control” value was 1.01. As for `O=C(O)c1ccccc1OP(=O)(O)O` [Fosfosal], the “growth AUC normalised to DMSO control” value was 0.998. To `NS(=O)(=O)Cc1noc2ccccc12` [Zonisamide] belongs 0.981; to `C1N2CN3CN1CN(C2)C3` [Methenamine], 1.05; to `OC(CCCN1CCCCC1)(c1ccccc1)c1ccccc1` [Diphenidol hydrochloride], 1. `CCC[C@H](N[C@@H](C)C(=O)N1[C@H](C(=O)O)C[C@@H]2CCCC[C@@H]21)C(=O)OCC` [Perindopril]: the “growth AUC normalised to DMSO control” value is 1.01. The value for `N[C@@H]1CONC1=O` [D-cycloserine] was 1.04; that for `COc1ccc(NS(=O)(=O)c2ccc(N)cc2)nn1` [Sulfamethoxypyridazine] was 1.04.

For the molecule `C[C@@H]1CCC[C@H](C)N1NC(=O)c1ccc(Cl)c(S(N)(=O)=O)c1` [Clopamide], the “growth AUC normalised to DMSO control” value is 0.984. To `COC1=C(OC)C(=O)C(CCCCCCCCCCO)=C(C)C1=O` [Idebenone] belongs 1.04; to `OCCOCCN1CCN(C(c2ccccc2)c2ccc(Cl)cc2)CC1` (centres undefined) [Hydroxyzine dihydrochloride], 0.978; to `O=C(NCC1CCCCN1)c1cc(OCC(F)(F)F)ccc1OCC(F)(F)F` (centres undefined) [Flecainide acetate], 0.99. To `COc1ccccc1Oc1c(NS(=O)(=O)c2ccc(C(C)(C)C)cc2)nc(-c2ncccn2)nc1OCCO` [Bosentan] belongs 0.966; to `CC(C(=O)O)c1ccc(C(=O)c2cccs2)cc1` (centres undefined) [Suprofen], 0.987; to `CNC(=O)c1c(I)c(C(=O)NCC(=O)Nc2c(I)c(C(=O)O)c(I)c(C(=O)NCCO)c2I)c(I)c(N(C)C(C)=O)c1I` [Ioxaglic acid], 0.921. To `c1ccc(C2CN3CCSC3=N2)cc1` (centres undefined) [Tetramisole hydrochloride] belongs 0.997; to `CC(C)(C)NC(=O)[C@H]1CC[C@H]2[C@@H]3CC[C@H]4NC(=O)C=C[C@]4(C)[C@H]3CC[C@]12C` [Finasteride], 1.06. Consider `COc1cccc2c1C(=O)c1c(O)c3c(c(O)c1C2=O)C[C@@](O)(C(=O)CO)C[C@@H]3O[C@H]1C[C@H](N)[C@H](O)[C@H](C)O1` [Doxorubicin hydrochloride], for which the “growth AUC normalised to DMSO control” value is 0.979.

Take `COC(c1ccccc1)(c1ccccc1)[C@H](Oc1nc(C)cc(C)n1)C(=O)O` [Ambrisentan]: the “growth AUC normalised to DMSO control” value is 1.05. For `Cc1c(Cl)cccc1Nc1ccccc1C(=O)O` [Tolfenamic acid], the “growth AUC normalised to DMSO control” value is 0.852 (active). To `CC[C@H]1OC(=O)[C@H](C)[C@@H](O[C@H]2C[C@@](C)(OC)[C@@H](O)[C@H](C)O2)[C@H](C)[C@@H](O[C@@H]2O[C@H](C)C[C@H](N(C)C)[C@H]2O)[C@](C)(O)C[C@@H](C)C(=O)[C@H](C)[C@@H](O)[C@]1(C)O` [Erythromycin] belongs 0.028 (active); to `O=C(Nc1ccccc1)OCC(CN1CCCCC1)OC(=O)Nc1ccccc1` (centres undefined) [Diperodon hydrochloride], 1.02; to `CN(C)CCN(Cc1ccc(Cl)cc1)c1ccccn1` [Chloropyramine hydrochloride], 1.03. The value for `N=C(N)NC(=N)NCCc1ccccc1` [Phenformin hydrochloride] was 1.04; that for `COC(=O)C1=C(C)NC(C)=C(C(=O)OCCN(C)Cc2ccccc2)C1c1cccc([N+](=O)[O-])c1` (centres undefined) [Nicardipine hydrochloride] was 1.01; that for `CN[C@@H]1[C@H](O[C@H]2[C@H](O[C@H]3[C@H](O)[C@@H](O)[C@H](NC(=N)N)[C@@H](O)[C@@H]3NC(=N)N)O[C@@H](C)[C@]2(O)CO)O[C@@H](CO)[C@H](O)[C@H]1O` [Dihydrostreptomycin sulfate] was 0.0409 (active).

On to `CN(C)CCC(c1ccc(Cl)cc1)c1ccccn1` (centres undefined) [Chlorpheniramine maleate], for which the “growth AUC normalised to DMSO control” value was 0.995. Take `NC(=O)OCC(O)COc1ccc(Cl)cc1` (centres undefined) [Chlorphensin carbamate]: the “growth AUC normalised to DMSO control” value is 1.01. To `CNS(=O)(=O)Cc1ccc2[nH]cc(CCN(C)C)c2c1` [Sumatriptan succinate] belongs 0.984. The value for `O=C(N/N=C/c1ccc([N+](=O)[O-])o1)c1ccc(O)cc1` [Nifuroxazide] was 0.532 (active). Turning to `CCSc1ccc2c(c1)N(CCCN1CCN(C)CC1)c1ccccc1S2` [Thiethylperazine maleate], the “growth AUC normalised to DMSO control” value was 1.02. Consider `Cc1cc(C)nc(NS(=O)(=O)c2ccc(N)cc2)n1` [Sulfamethazine sodium salt], for which the “growth AUC normalised to DMSO control” value is 0.999. The value for `CCN(CC)CCOC(=O)C(c1ccccc1)c1ccccc1` [Adiphenine hydrochloride] was 1.02; that for `Clc1ccc(C(c2ccccc2Cl)C(Cl)Cl)cc1` (centres undefined) [Mitotane] was 1.01; that for `CC(=O)Nc1ccc(OCC(O)CNC(C)C)cc1` (centres undefined) [Practolol] was 1.01. In the case of `C[C@]12CC[C@@H]3c4ccc(O)cc4C[C@@H](CCCCCCCCC[S+]([O-])CCCC(F)(F)C(F)(F)F)[C@H]3[C@@H]1CC[C@@H]2O` (some centres undefined) [Fulvestrant], the “growth AUC normalised to DMSO control” value was 1.32. Regarding `O=C(OCC(O)CO)c1ccccc1Nc1ccnc2cc(Cl)ccc12` (centres undefined) [Glafenine hydrochloride], the “growth AUC normalised to DMSO control” value was 0.978. For `CN(C)CC/C=C1/c2ccccc2Sc2ccc(Cl)cc21` [Chlorprothixene hydrochloride], the “growth AUC normalised to DMSO control” value is 0.887.
